Shown are actives, neighbours in structure and some others; about 1.2% of the full set was active somewhere.
PI4K2A inh = blocks human PI4K2A kinase activity; Q9BTU6; purified PI4K2A, ADP-Glo luminescence, 1 h; active compounds read low; AID 1346378; 0.13% of 420,000 active; activity change, negative = inhibition, % at 76.9 µM; in the data active = activity change below about -50%; inconclusive = mostly about -30% to -49%
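ADP-Glo luminescence measured ADP generated by PI4K2A enzyme (4 ug/mL before mixing) with 1.2 mM PI substrate (pre-mix) and 300 microM ATP (pre-mix). Tris pH7.5 buffer with MgCl2, Triton X-100; 1 h reaction at ambient temperature.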
rTrxR1 inhibitor = rat TrxR1 inhibition; O89049; recombinant rTrxR1, NADPH fluorescence consumption, selenite substrate; Potency, µM (series often up to 114 µM), hits mostly inhibitors; 1% of 390,000 active; note: nearly all actives have a fitted effect of over 65% in size
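Rat TrxR1 (90 nM in the dispensed reagent) was pre-reduced with 400 uM NADPH for 5 min at room temperature, then incubated with compound for 15 min. After 400 uM selenite was added, NADPH fluorescence (Ex 340/Em 450 nm) was followed for 8 min.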
TrxR1 substrate = rat thioredoxin reductase 1 substrate activity; O89049; purified TrxR1 substrate turnover, NADPH consumption readout; Potency, µM (series often up to 114 µM); 0.01% of 390,000 active; note: nearly all actives have a fitted effect of over 50% in size
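Rat TrxR1, dispensed at 90 nM, was prereduced with 400 uM NADPH (final) for 5 min at ~22 deg C, then incubated with compound 15 min before 400 uM selenite. A first-read NADPH fluorescence drop versus no-compound background flagged substrates.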
PKM2 activator = activators of human pyruvate kinase M2. Potency, µM (highest dose often 57.5 µM), hits mostly activators. purified PKM2, Kinase-Glo ATP luminescence, activation; response scale: 0% is enzyme alone, no compound. AID 1631. P14618. 0.34% of 260,000 active; note: nearly all actives have a fitted effect of over 55% in size
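Purified hPK-M2 (>95% pure) converted ADP (0.1 mM final) to ATP with 0.5 mM PEP in 50 mM imidazole pH7.2, KCl, MgCl2, Tween 20, BSA; 1 h at room temperature. ATP detected by Kinase-Glo luminescence.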
GALK inh = inhibitors of human galactokinase. P51570. Purified GALK, Kinase-Glo residual ATP luminescence. Potency, µM (top dose mostly 57.5 µM), usual class: inhibitors. 0.007% of 270,000 active. AID 1868
Target sequence (P51570 whole entry, looked up): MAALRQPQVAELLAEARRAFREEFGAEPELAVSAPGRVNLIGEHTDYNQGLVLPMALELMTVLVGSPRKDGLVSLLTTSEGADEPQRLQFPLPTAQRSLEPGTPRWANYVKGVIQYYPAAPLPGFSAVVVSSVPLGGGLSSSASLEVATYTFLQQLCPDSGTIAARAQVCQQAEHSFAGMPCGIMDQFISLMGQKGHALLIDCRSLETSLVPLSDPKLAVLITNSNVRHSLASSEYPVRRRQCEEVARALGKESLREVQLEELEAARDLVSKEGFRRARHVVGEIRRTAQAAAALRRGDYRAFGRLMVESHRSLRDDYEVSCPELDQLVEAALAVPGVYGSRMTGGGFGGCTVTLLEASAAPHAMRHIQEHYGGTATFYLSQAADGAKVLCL
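Quantitative HTS: GALK 5 nM, ATP 35 uM, galactose 100 uM, 1 h room temperature, then luciferase-based ATP detection.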
Hits are given with their value; i = inactive; ? = inconclusive; nt = not tested or not shown; ! = a repeat was not active; [ ] = remark or other dose. Unless noted, calls come from the whole dose curve; as a rule, active = well fitted curve in the direction sought with a large enough effect; inconclusive = small, poorly fitted or top-dose-only effect, or another doubt; inactive = no such curve, though single readings can be large; an effect the other way counts as inactive or inconclusive.

SMILES | PI4K2A inh | rTrxR1 inhibitor | TrxR1 substrate | PKM2 activator | GALK inh
Cc1ccc(CCNC(=O)Cn2ncc3c([nH]c4ccc(C)cc43)c2=O)cc1 | i | i | i | nt | nt
Cc1ccc(S(=O)(=O)c2nnn3c2nc(N2CCCC(C)C2)c2cc(Cl)ccc23)cc1C (stereo unspecified) | i | i | i | nt | nt
Cc1ccc(N(Cc2cc3ccc(C)cc3[nH]c2=O)S(C)(=O)=O)c(C)c1 | i | i | i | 22.4µM | i
COc1ccc2nc(NC(=O)c3ccoc3C)sc2c1 | -85 | i | i | i | i
COc1cccc(CNC(=O)CCC2CCCN(C(=O)c3cc(C)on3)C2)c1 (stereo unspecified) | i | i | i | i | i
O=C(Nc1ccc(N2CCCCC2)cc1)C(Cl)c1ccccc1 (stereo unspecified) | i | i | i | i | i
O=C(Nc1c(C(=O)N2CCN(c3ccccc3F)CC2)oc2ccccc12)c1ccc(Br)o1 | i | i | i | nt | nt
CC1=C(C#N)c2nc(N)c(C#N)c(C)c2/C1=C\c1ccc(C)cc1 | nt | nt | nt | i | i
CCOc1cccc(CNc2ccc(O)cc2)c1OCc1ccccc1Cl | -53! | ? | i | i | i
CCOC(=O)c1ccc(N2N=C(C)/C(=C/C=C/c3ccco3)C2=O)cc1 | i | i | i | i | i
Cn1cnc([N+](=O)[O-])c1Oc1cccc(O)c1 | i | 25.1µM | i | i | i
CC1(C)CC(=O)C=C(NC2=CC3OC(c4ccccc4)OCC3OC2=O)C1 (stereo unspecified) | i | 15.8µM | i | i | nt
CCOc1ccc2cc(-c3nnc(Nc4ccccc4F)s3)c(=O)oc2c1 | i | i | i | nt | nt
C=CCSc1nnc(NC(=O)c2nc(SCC)ncc2Cl)s1 | i | i | i | i | i
Cc1cc(C)cc(NC(=O)C(Cc2ccccc2)N2Cc3ccccc3C2=O)c1 (stereo unspecified) | i | i | i | nt | nt
O=C(O)c1ccc(C(=O)C(=O)c2ccccc2)cc1 | i | i | i | i | i
Cc1ccc(N2C(=O)CC(Sc3ccccc3C(=O)O)C2=O)c([N+](=O)[O-])c1 (stereo unspecified) | i | 79µM | i | ? | i
Cn1c(N)c(C(=O)CCl)c(=O)n(Cc2ccccc2)c1=O | i | 13µM | i | ? | nt
Cc1ccc(CN(C)C(=O)C2CCC(=O)N(CC3CCCCC3)C2)o1 (stereo unspecified) | i | 40µM | i | i | i
COc1cccc(CN2CCN(c3ccc(F)cc3)C2=O)c1 | i | i | i | 28.2µM | i
COc1ccc(CC(=O)Nc2cc(=O)n(C)c(=O)n2C)cc1 | i | i | i | 16µM | i
Cc1cccc(NC(=S)N/C(=N/S(=O)(=O)c2ccccc2)c2ccccc2)c1 | i | 16µM | i | i | i
C[C@@H](O)[C@H]1C(=O)N2C(C(=O)O)=C([C@H]3CCCO3)S[C@H]12 | i | nt | nt | nt | nt
O=C1COc2cc(S(=O)(=O)CCC(=O)N3CCN(c4ccccc4)CC3)c(Cl)cc2N1 | i | i[11.4 µM] | i[11.4 µM] | nt | nt
CCCNC(=O)c1ccc(S(=O)(=O)c2ccc(OC)cc2)c([N+](=O)[O-])c1 | i | ? | i | nt | i
SMILES | PI4K2A inh | rTrxR1 inhibitor | TrxR1 substrate | PKM2 activator | GALK inh
CC(C)(C)c1cc(=O)n(-c2ccccc2)[nH]1 | -53.9 | ? | ? | i | nt
COC(=O)[C@]1(CNC(C)=O)CC(=O)N(C)[C@@H]1c1ccccc1 | i | nt | nt | nt | nt
CCNC(=O)C/C(C)=N/NC(=O)C12CC3CC(CC(C3)C1)C2 | i | 25µM | i | i | nt
C/C=C/C=C\C(=O)Nc1cccc(C2=NOC3(C2)C[C@@H](C(N)=O)N(C(=O)/C(C)=C/C)C3)c1 (stereo partly specified) | ? | 11µM | i | ? | i
CC(C)(C)c1ccc(NS(=O)(=O)c2ccc(N)cc2)cc1 | i | i | i | i | i
O=C(Nc1cccc2cccnc12)C(Cl)(Cl)Cl | nt | 28.2µM | i | nt | nt
O=C(CCc1cn(Cc2ccc(F)cc2)c2ccccc12)NCCc1ccc(Cl)cc1 | i | i | i | nt | nt
CC(=O)N1CCN(CC(=O)Nc2ccccc2Sc2ccc(Cl)cc2)CC1 | i | i | i | i | i
O=C(Nc1ccc2oc(-c3cccnc3)nc2c1)c1ccc(Br)o1 | i | 44.7µM | i | i | i
Cc1ccc(S(=O)(=O)CCC(=O)OCC(=O)c2cc(C)ccc2C)cc1 | i | i | i | nt | nt
CS(=O)(=O)c1ncc(Cl)c(C(=O)N2CCN(c3cccc(Cl)c3)CC2)n1 | i | 0.891µM | i | nt | nt
